# Bioassay records: PubChem, National Center for Advancing Translational Sciences (NCATS)
# Hits are enriched below; roughly 19% of the tested compounds scored in any of these assays.
# Giardia kill: Giardia lamblia killing; AID 540267; 340,000 compounds, 0.15% hits; activity change, % at 7.66 µM, hits read low; Giardia lamblia trophozoite viability; in the data active means activity change below about -80%; inconclusive means between about -30% and that limit;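 further: parasites exposed to compound for two days anaerobically before the ATP read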
#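 Compounds were tested on trophozoites seeded at 100 cells/well and held 48 hrs at 37 deg C anaerobically. An ATP-based luminescent kit measured the remaining live cells.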
# IL-1B inflam inh: inflammasome signaling inhibition, IL-1 beta readout. THP-1 LPS/ATP IL-1B secretion, AlphaLISA, 16 h; hits give low values. activity change, % at 57.5 µM. 360,000 compounds, 4.7% hits. AID 743279; in the data active means activity change below about -50%; inconclusive means mostly about -30% to -49%
#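 THP-1 cells pretreated 1 hr with compounds (up to 57.5 uM final), then stimulated with LPS (250 ng/mL final) plus ATP (1.25 mM final); secreted IL-1B measured by AlphaLISA after 16 hr, decreased signal indicating inhibition.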
# ELG1 DNA repair: inhibitors of ELG1-dependent DNA repair in HEK293T cells; HEK293T ELG1-luciferase reporter, luminescence, 16 h; DNA damage induced by 5-fluorouridine; Potency, µM (doses to about 46.1 µM), for inactives: top-dose activity change, negative = inhibition, hits mostly inhibitors; 330,000 compounds, 2.3% hits; AID 504467; further: potency means the concentration at half of the fitted maximal effect; nearly all actives have a fitted effect of over 55% in size
#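 Overnight (16 hr) co-exposure of 2,000 cells/well to 5-fluorouridine and compound at 37 °C preceded detection. Luciferase was quantified via ONE-Glo luminescence; loss of signal denotes inhibition.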
# TDP1 cell noCPT: qHTS for Inhibitors of human tyrosyl-DNA phosphodiesterase 1 (TDP1): qHTS in cells in absence of CPT | DT40 Tdp1-/- hTDP1 cells, no CPT, ATP luminescence, 48 h | Potency, µM (top dose mostly 46.2 µM), without a hit: at the highest dose activity change, negative = growth inhibition, actives largely listed as inhibitors | AID 686978, 2013 | 420,000 compounds, 15% hits; further: potency means the concentration at half of the fitted maximal effect; nearly all actives have a fitted effect of over 55% in size
#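 A cellular qHTS used chicken DT40 cells lacking endogenous Tdp1 but carrying stably transfected human TDP1. Compounds were applied without camptothecin, and cell growth kinetics were judged by ATP-dependent luminescence after ≥48 hr.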
# TDP1 block: blocks human tyrosyl-DNA phosphodiesterase 1; Q9NUW8; Potency, µM (doses to about 130 µM), inactives show at the highest dose activity change, negative = inhibition, most hits filed as inhibitors; 350,000 compounds, 0.28% hits; recombinant TDP1, AlphaScreen DNA substrate cleavage; further: potency means the concentration at half of the fitted maximal effect; nearly all actives have a fitted effect of over 40% in size
# Target sequence (Q9NUW8 whole entry, looked up): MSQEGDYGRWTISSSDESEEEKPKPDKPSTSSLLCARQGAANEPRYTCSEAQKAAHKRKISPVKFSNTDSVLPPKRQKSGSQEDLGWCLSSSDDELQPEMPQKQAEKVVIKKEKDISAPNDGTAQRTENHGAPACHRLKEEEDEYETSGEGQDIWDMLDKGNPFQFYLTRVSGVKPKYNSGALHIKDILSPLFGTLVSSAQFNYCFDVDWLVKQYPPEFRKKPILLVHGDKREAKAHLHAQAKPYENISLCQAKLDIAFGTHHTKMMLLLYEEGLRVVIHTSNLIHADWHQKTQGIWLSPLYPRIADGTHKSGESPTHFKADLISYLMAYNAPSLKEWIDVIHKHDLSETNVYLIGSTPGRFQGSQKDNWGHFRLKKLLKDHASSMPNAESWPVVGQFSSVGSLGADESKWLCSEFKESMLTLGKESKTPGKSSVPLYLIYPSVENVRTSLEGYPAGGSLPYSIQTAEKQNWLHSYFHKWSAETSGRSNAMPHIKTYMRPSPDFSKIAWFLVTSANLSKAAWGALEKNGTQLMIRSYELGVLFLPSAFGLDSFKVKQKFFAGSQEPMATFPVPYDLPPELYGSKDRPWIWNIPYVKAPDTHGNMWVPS
#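 Signal: AlphaScreen proximity between streptavidin donor and anti-FITC acceptor beads on intact substrate. Reaction: Tdp1 1 nM, substrate 15 nM final, 5 min RT after 15 min compound preincubation.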
# TDP1 cell CPT: growth inhibition of DT40 Tdp1-/-;hTDP1 cells with camptothecin (screen for TDP1 inhibitors); AID 686979; Potency, µM (series often up to 46.2 µM), for inactives: top-dose activity change, negative = growth inhibition, hits mostly inhibitors; chicken DT40 Tdp1-/-;hTDP1 cells + 20 nM CPT, ATP luminescence, 48 h; 420,000 compounds, 12% hits; further: potency means the concentration at half of the fitted maximal effect; nearly all actives have a fitted effect of over 55% in size
#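 Chicken DT40 Tdp1-/- cells stably complemented with human TDP1 were seeded at 400 cells/well in medium containing 20 nM camptothecin, exposed to pin-transferred compounds, and grown at 37 °C for at least 48 hr. Viability was read as ATP luminescence.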
# ELG1 FLuc counter: luciferase inhibition in cell-free luciferin readout for ELG1 hits | 350 compounds, 3% hits | cell-free firefly luciferase luminescence counter-screen, ViewLux | AID 624247 | shares compounds with ELG1 DNA repair | Potency, µM (top dose mostly 46.1 µM), for inactives: at the highest dose activity change, negative = inhibition, hits mostly inhibitors; further: potency means the concentration at half of the fitted maximal effect
# ELG1-Luc inh: human ELG1 repair inhibition, luciferase-tagged ELG1 confirmation | shares compounds with ELG1 DNA repair | HEK293T ELG1-luciferase levels, luminescence; cells co-treated with 5-fluorouridine | Potency, µM (top dose mostly 46.1 µM), inactives show top-dose activity change, negative = inhibition, most hits filed as inhibitors | 670 compounds, 68% hits; further: potency means the concentration at half of the fitted maximal effect; nearly all actives have a fitted effect of over 55% in size
# ELG1 MMS Luc: MMS-stimulated human ELG1 repair inhibition, confirmed | shares compounds with ELG1 DNA repair | HEK293T luciferase-tagged ELG1 level, MMS stimulated | Potency, µM (series often up to 46.1 µM), for inactives: top-dose activity change, negative = inhibition, most hits filed as inhibitors | 670 compounds, 53% hits | AID 624249; further: potency means the concentration at half of the fitted maximal effect; nearly all actives have a fitted effect of over 60% in size
# ELG1 5FU viab: confirmation of ELG1 repair inhibitors: viability with 5FU. 670 tested, under 10 active. Potency, µM (highest dose often 46.1 µM), inactives show at the highest dose activity change, negative = viability loss, hits mostly cytotoxic. AID 624250. cell viability with 5-FU, ELG1-dependent repair. shares compounds with ELG1 DNA repair;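 further: ELG1-luc HEK293T cells cotreated with 5-fluorouridine at 10 µM final; potency means the concentration at half of the fitted maximal effect; viability measured 16 h after compound addition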
# ELG1 MMS cell: confirmation of ELG1 repair inhibitors: viability with MMS. Potency, µM (highest dose often 46.1 µM), without a hit: top-dose activity change, negative = viability loss, usual class: cytotoxic. AID 624251. shares compounds with ELG1 DNA repair. 670 compounds, 33% hits. Cell viability with MMS, ELG1-dependent DNA repair;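 further: ELG1-luc HEK293T cells co-treated with 10 µM MMS; potency means the concentration at half of the fitted maximal effect; viability read 16 h after compound addition; nearly all actives have a fitted effect of over 60% in size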
# Cell viab unstim: unstimulated viability counter-screen for ELG1 repair hits; shares compounds with ELG1 DNA repair; cell viability counter-screen, unstimulated, luminescence; Potency, µM (top dose mostly 45.9 µM), inactives show at the highest dose activity change, negative = loss of viability, actives largely listed as cytotoxic; 900 compounds, 8% hits; AID 624252;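 further: potency means the concentration at half of the fitted maximal effect; compound exposure lasted 16 hours before reading; nearly all actives have a fitted effect of over 55% in size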
# FLuc biochem: counter-screen for ELG1 repair inhibitors: firefly luciferase inhibition; shares compounds with ELG1 DNA repair; 350 compounds, 10% hits; Potency, µM (doses to about 57.5 µM), for the others: at the top dose activity, negative = inhibition, hits mostly inhibitors; AID 624253; purified firefly luciferase, luminescence counter-screen; further: potency means the concentration at half of the fitted maximal effect
# The depositor's hits bear a star; u = inconclusive; x = no result given; [ ] = another dose, or the depositor's remark. Unless noted, the call rests on the fitted dose curve; in most records, active means well fitted curve in the direction sought with a large enough effect; inconclusive means small, poorly fitted or top-dose-only effect, or another doubt; inactive means no such curve, though single readings can be large; an effect the other way counts as inactive or inconclusive. On the % scale 0 is the no-effect control and ±100 the full control effect.
SMILES,Giardia kill,IL-1B inflam inh,ELG1 DNA repair,TDP1 cell noCPT,TDP1 block,TDP1 cell CPT,ELG1-Luc inh,ELG1 MMS Luc,ELG1 5FU viab,ELG1 MMS cell,Cell viab unstim,others
O=C1NC[C@H](Cc2ccccc2)N(CCc2cccc(F)c2)C1=O,13.1,5.1,-3.0%,-4.0%,-1.2%,-14.2%,x,x,x,x,x,
O=C(NCCSCc1ccccc1)c1ccc(C2SCC(=O)N2Cc2ccccc2)cc1 (stereo not given),-5.8,u,u,u,3.4%,u,x,x,x,x,x,
Nc1ncc([N+](=O)[O-])c(N2CCCCCC2)n1,-14.9,-16.0,2.31µM*,-29.9%,6.5%,u,4.45µM*,12.5µM*,-14.4%,-0.5%,-13.4%,
CCCN(CCC)c1ncnc2nc[nH]c12,-5.1,20.1,1.64µM*,u,1.1%,u,4.45µM*,u,-4.5%,9.7%,-3.6%,
CCc1cc(=O)oc2c3c(cc(OCC(=O)NCc4cccnc4)c12)OC(C)(C)CC3,-26.0,-1.4,3.66µM*,20.6µM*,x,u,u,16.1%,5.3%,-1.1%,u,
COc1ccc(C(C)C)cc1S(=O)(=O)NC1CCCC1,12.2,16.7,11.8%,-22.9%,-0.1%,u,x,x,x,x,x,
O=C(CCN1C(=O)c2ccccc2C1=O)Nc1ccc(-c2nc3ccccc3o2)cc1,-23.4,-8.0,u,-11.7%,-2.6%,-18.9%,x,x,x,x,u,ELG1 FLuc counter=152.0%;FLuc biochem=u
Cc1nn(-c2ccccc2)c2sc(-c3n[nH]c(=S)o3)cc12,-9.3,0.0,12.2%,u,7.9%,u,x,x,x,x,x,
O=c1[nH]c(-[n+]2ccccc2)c(/C=N/N=C(\[O-])c2ccccc2)s1,-0.3,0.4,-5.1%,2.0%,-2.6%,13.8%,x,x,x,x,x,
O=C(Nc1ccc(Cl)cc1)c1nc[nH]c1C(=O)NCCCCNC(=O)c1[nH]cnc1C(=O)Nc1ccc(Cl)cc1,19.0,u,2.91µM*,4.61µM*,-10.6%,5.8µM*,2.5µM*,11.2µM*,-3.8%,25µM*,u,
COc1cc(-c2cc(C(=O)Nc3cccc(C(C)=O)c3)c3ccccc3n2)cc(OC)c1OC,-8.9,-19.3,1.64µM*,u,x,6.51µM*,0.705µM*,11.2µM*,u,-9.8%,u,
COc1ccc(/C=N/n2c(N)c(S(=O)(=O)c3cccs3)c3nc4ccccc4nc32)cc1OC,-13.4,u,2.59µM*,-19.7%,-4.7%,u,3.15µM*,15.9%,u,-1.1%,-5.4%,
CC(=O)C1CCC2C3CCC4CC(=O)CCC4(C)C3C(O)CC12C (stereo not given),23.3,8.3,x,u,x,u,x,x,x,x,x,
O=C1NC[C@H](c2ccccc2)OC(=O)[C@H](Cc2ccc(F)cc2)CC/C=C/C[C@H]1CC(=O)N(CCO)Cc1ccccc1,3.0,u,2.91µM*,u,-0.7%,25.9µM*,11.2µM*,12.5µM*,u,u,-12.8%,
COc1ccc(-c2coc3cc(O)cc(O)c3c2=O)cc1,2.1,-3.2,u,u,2.9%,u,x,x,x,x,-2.2%,
CC(NC(=O)Nc1ccc(F)cc1F)c1ccncc1 (stereo not given),-7.1,4.7,0.3%,9.5%,2.3%,-2.0%,x,x,x,x,x,
CCOc1ccc(S(=O)(=O)Nc2nc3ccccc3nc2N2CCN(C)CC2)cc1,-6.0,17.1,15.2%,-8.8%,-2.4%,4.4%,x,x,x,x,x,
CCc1ccc(OC(=O)CSc2nnc(-c3ccc(OC)c(OC)c3)o2)cc1,x,x,x,-0.7%,5.7%,-2.8%,x,x,x,x,x,
Cc1ccc(S(=O)(=O)N(C)c2ccc(OC(=O)CN3C(=O)NC4(CCCC4)C3=O)cc2)cc1C,-4.0,4.0,1.2%,-12.0%,x,-15.6%,x,x,x,x,x,
CCCCCCCCCCCCN1C/C(=C\C(=O)OCC)c2cc(C(F)(F)F)ccc2S1(=O)=O,8.3,31.7,24.9%,u,x,u,x,x,x,x,x,
CC1(C)Cc2nc3nc(SCC(=O)NCCc4ccccc4)n(-c4ccccc4)c(=O)c3cc2CO1,6.4,-16.7,4.61µM*,-15.6%,5.0%,-13.1%,u,26.4%,u,0.2%,u,
Cc1ccc(C)c(NC(=O)COC(=O)c2ccc3c(c2)OCCO3)c1,5.6,11.4,u,-2.0%,-1.2%,15.3%,x,x,x,x,x,
CSCCC(NC(=O)COc1ccccc1)C(=O)N(C)CC(=O)Nc1ccc(Cl)cc1 (stereo not given),5.0,-19.3,u,u,3.6%,u,x,x,x,x,x,
ICC[n+]1csc2ccccc21,x,x,x,u,x,u,x,x,x,x,-1.2%,
COc1ccc(NC(=O)c2c(N)no[n+]2[O-])cc1,-5.4,-20.3,4.61µM*,-26.4%,-12.8%,-4.6%,13.9%,4.9%,-0.5%,-6.3%,-4.3%,
